# A selection: hits, their analogues and other compounds. The true share with any hit is near 4.3%.
# SW480 rerep: DNA re-replication induction in SW480 cells. 340,000 tested, 1.8% active. AID 624297. Potency, µM (top dose mostly 46.1 µM), for inactives: at the highest dose re-replication activation, actives largely listed as activators. SW480 DNA re-replication, Hoechst DNA content imaging, 48 h; note: potency is the fitted concentration of half-maximal effect; % of control where 0% means no effect; nearly all actives have a fitted effect of over 55% in size
#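 DNA re-replication was detected as more nuclei of elevated Hoechst intensity after 48 hr exposure to compound (23 nL pinned per well of 250 cells).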
# Giardia kill: Giardia lamblia killing. Giardia lamblia trophozoite viability. activity change, % at 7.66 µM, hits read low. 340,000 tested, 0.15% active. AID 540267; in the data active = activity change below about -80%; inconclusive = between about -30% and that limit;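 note: parasites exposed to compound for two days anaerobically before the ATP read; % is set by controls: 0 for no effect and ±100 for the full control effect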
#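 Trophozoite viability was measured as ATP-dependent luminescence, read 15-30 min after reagent addition. Before that, parasites at 100 cells/well were exposed to compounds for 48 h, anaerobically, at 37 deg C.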
# MCF10A rereplic: induces DNA re-replication in MCF 10a normal breast cells. MCF 10A DNA re-replication, Hoechst nuclear intensity, 48 h. Potency, µM (highest dose often 46.1 µM), for the others: at the highest dose activity, positive = re-replication, most hits filed as activators. 350,000 tested, 2.9% active; note: potency is the fitted concentration of half-maximal effect; % of control where 0% means no effect; nearly all actives have a fitted effect of over 50% in size
# uPA generation: cell surface uPA generation inhibition; cell surface uPA generation assay, qHTS; Potency, µM (highest dose often 38.3 µM), without a hit: at the top dose activity change, negative = inhibition, actives largely listed as inhibitors; 330,000 tested, 0.31% active; AID 540303; active = well fitted inhibition curve with a large enough effect; inconclusive = small, poorly fitted or top-dose-only effect; inactive = no such curve, though single readings can be large or run the other way; tested in mouse RAW 264.7 cells; note: potency is the fitted concentration of half-maximal effect; % is set by controls: 0 for no effect and ±100 for the full control effect; nearly all actives have a fitted effect of over 55% in size
# * = called active by the depositor; ? = inconclusive; . = no result shown; [ ] = another dose, or the depositor's remark. Unless noted, calls come from the whole dose curve; as a rule, active = well fitted activation curve with a large enough effect; inconclusive = small, poorly fitted or top-dose-only effect; inactive = no such curve, though single readings can be large or run the other way.
SMILES,SW480 rerep,Giardia kill,MCF10A rereplic,uPA generation
Cn1c(SCC(=O)N2CCN(c3ccccc3)CC2)nnc1-c1c[nH]c2ccccc12,3%,17,-10%,-10%
C=CCOc1c(Br)cc(/C=C2\SC(=Nc3ccccc3)NC2=O)cc1OC,19%,10,?,?
CSCCC(NC(=O)c1ccccc1Br)C(=O)NNC(=O)c1cc(C)oc1C (configuration not stated),-14%,9,14%,23%
Cc1ccc2cc(/C=N/NC(=O)c3ccc(F)cc3)c(Cl)nc2c1,0%,-1,1%,1%
CN(C)CCCN(C(=O)c1ccc(S(=O)(=O)N2CCc3ccccc3C2)cc1)c1nc2c(F)cc(F)cc2s1,3.7µM*,-19,15%,3%
CC1CCN(C(=O)/C=C/c2ccc(C(C)(C)C)cc2)CC1,2%,1,18µM*,2%
CC(Oc1ccc(Cl)cc1Cl)C(=O)NNC(=O)C(=O)N1CCCC1 (configuration not stated),-1%,-6,-8%,1%
O=C(Oc1ccc(F)cc1)c1cccnc1,-13%,-22,0%,-9%
CCN(CC)CCC(=O)N1c2ccccc2Sc2ccc(Cl)cc21,14µM*,-8,30µM*,?
O=[N+]([O-])c1cc(CN2CCC(O)CC2)ccc1Cl,-3%,4,1%,0%
CN(C)c1ccc(C2(c3ccc(N(C)C)cc3)OC(=O)c3cc(N)ccc32)cc1,-7%,14,10%,0%
CC(Oc1ccc2c(c1)c1ccnc3c4ccccc4c(=O)n2c13)C(=O)NCCN1CCOCC1 (configuration not stated),?,12,1.6µM*,?
COc1cccc(C2=NOC(C(=O)NCc3cccnc3)C2)c1 (configuration not stated),8%,8,15%,-2%
Oc1ccc(CNc2ccccc2)c2cccnc12,?,-21,?,-7%
COc1cc(C=CC(=O)c2cc(OC)c(OC)c(OC)c2)cc(OC)c1OC,?,16,13µM*,-11%
CC(C)c1nn2c(N)c(/C=C3\C=Nc4ccccc43)c(=O)nc2s1,-3%,-2,?,10%
CC(=O)N(c1ccccc1)C(C(=O)c1ccccc1)c1ccccc1 (configuration not stated),1%,-4,0%,3%
CC(C)[C@H](NC(=O)c1ccccc1)C(=O)NC1CCCCCCC1,-13%,4,-6%,14%
COc1ccc(NC(=O)C(=S)NC2CCCCC2)cc1,-10%,0,13%,1%
COc1cc2c(C#CCCCO)c(-c3ccc(C#N)cc3)oc(=O)c2cc1OC,?,-20,6.5µM*,-10%
CCc1noc(C)c1C(=O)N1CCN(S(=O)(=O)c2ccccc2C(F)(F)F)CC1,-2%,1,0%,-5%
O=[N+]([O-])c1ccc(C=Nc2cccc3ccccc23)s1,6.5µM*,1,21µM*,-15%
O=C(c1ccco1)N1CCN(C(=O)N2CCOCC2)CC1,0.16µM*,-2,?,13%
CCOC(=O)c1c(-c2ccccc2)csc1NC(=O)/C(C#N)=C\c1ccc(O)c(OC)c1,?,-18,2.3µM*,7%
CC(C)(C)OC(=O)NCc1ccc(NC(=O)c2nc[nH]c2C(=O)NCCNC(=O)c2[nH]cnc2C(=O)Nc2ccc(CNC(=O)OC(C)(C)C)cc2)cc1,?,0,23µM*,14%
SMILES,SW480 rerep,Giardia kill,MCF10A rereplic,uPA generation
CCN1CCN(c2nc3c(C)cccn3c(=O)c2/C=C(\C#N)C(=O)NCCOC)CC1,6.5µM*,8,16µM*,-19%
Cc1cccc(C)c1NC(=O)CC12CCCN1CCC2,-1%,.,7%,.
CC(C)Nc1nc(NC(C)C)nc(N(C#N)CCOc2ccc(Cl)cc2Cl)n1,?,-11,18µM*,-13%
CCn1c(SCc2ccc(OC)cc2)nnc1-c1ccncc1,-3%,-8,21µM*,0%
COc1cccc(CNC(=O)C2CCC(CNc3nc(=S)[nH]c4ccccc34)CC2)c1 (configuration not stated),1%,2,?,-6%
Cc1ccc(Cl)cc1NC(=O)CNC(=O)N1CC(=O)Nc2ccccc21,29µM*,20,-1%,5%
O=C(NC12CC3CC(CC(C3)C1)C2)c1ccccc1O,2%,13,8.2µM*,1%
Cn1c(SCC(=O)NNC(=O)Nc2ccc(Cl)cc2)nnc1-c1ccccc1,-1%,-4,8%,1%
O=C(CN1C(=O)NC2(CCCCC2)C1=O)Nc1cccc2ncccc12,21µM*,30,0%,3%
COc1cc(OC)c2c(C)cc(=O)oc2c1C(CCN1CCCC(C)C1)c1ccc(N(C)C)cc1 (configuration not stated),.,-17,.,.
CN(C(=S)NC(=O)c1ccccc1)C1CCCCC1,14%,5,3%,?
CN(C)CCCN(C(=O)c1ccc2c(c1)OCCO2)c1nc2cc3c(cc2s1)OCO3,?,-23,4%,4%
CNC(=O)c1cc(C(=O)c2ccc(Cl)cc2)c(Br)[nH]1,-5%,-3,-8%,13%
CCSc1nc(N)nc2c1ncn2C1OC(CO)C(O)C1O (configuration not stated),-10%,-2,-4%,11%
CCOC(=O)N1CCc2c(sc(NC(=O)CCS(=O)(=O)c3ccccc3)c2C(N)=O)C1,-10%,?,?,3%
CC1(NC(=O)Cc2csc(-c3cccc(Cl)c3)n2)CCS(=O)(=O)C1 (configuration not stated),-10%,-20,-9%,10%
COc1cccc(/C=N/NC(=O)CN2CC(c3ccccc3)CC2=O)c1O (configuration not stated),7.3µM*,8,?,-4%
CC(C)(C)OC(=O)N(CCc1ccccc1)Cc1cccc(OCc2cccc(NC(=O)C3CCCC3)c2)c1,-2%,-17,?,6%
COc1cc(C2C(C#N)=C(N)N(Nc3ccccc3)C3=C2C(=O)CC(C)(C)C3)ccc1OCc1cccc(F)c1 (configuration not stated),?,4,?,6%
CC(C)CN1Cc2ccccc2Oc2cc(Br)ccc2S1(=O)=O,-1%,-16,2%,-5%
COc1ccc(S(=O)(=O)N2CCCCCC2)cc1C(=O)N(C)Cc1ccc(Cl)cc1Cl,-24%,13,2.1µM*,-3%
CCCNC(=O)c1nnsc1S(=O)c1ccc(Cl)cc1 (configuration not stated),23µM*,-1,3.3µM*,-17%
CC(C)c1ccc(NC(=O)[C@H](NC(=O)[C@@H]2Cc3ccccc3CN2)c2ccccc2)cc1,?,12,21µM*,1%
Cc1nonc1NC(=O)CSc1nc(C23CC4CC(CC(C4)C2)C3)nc2ccccc12,?,6,10µM*,?
Nc1ncnc2c1ncn2[C@@H]1O[C@H](CNCc2ccc(-n3cccn3)cc2)[C@@H](O)[C@H]1O,-46%[9.22 µM],-18,-3%,10%
CCOC(=O)c1cc2c(=O)n3ccccc3nc2n(C(C)C)c1=NC(=O)c1c(-c2c(F)cccc2Cl)noc1C,18µM*,0,?,-16%

# Screening results: PubChem BioAssay, National Center for Advancing Translational Sciences (NCATS)
